# Source: PubChem (National Center for Advancing Translational Sciences (NCATS))
# The list is not random: actives were taken first. Their share in the collection is about 1.2%.
# TRPV1 potentiator – HTS Assay for Compounds that Act as Potentiators of the Vanilloid Receptor 1. TRPV1-expressing cells, Fluo-8 calcium influx, capsaicin EC20 potentiation. potentiation, % at 8.33 µM. 320,000 tested, 0.02% active. AID 540277, 2011; in the data active means potentiation above about 80%; inconclusive means between about 30% and that limit
# Target sequence (Q8NER1 whole entry, looked up): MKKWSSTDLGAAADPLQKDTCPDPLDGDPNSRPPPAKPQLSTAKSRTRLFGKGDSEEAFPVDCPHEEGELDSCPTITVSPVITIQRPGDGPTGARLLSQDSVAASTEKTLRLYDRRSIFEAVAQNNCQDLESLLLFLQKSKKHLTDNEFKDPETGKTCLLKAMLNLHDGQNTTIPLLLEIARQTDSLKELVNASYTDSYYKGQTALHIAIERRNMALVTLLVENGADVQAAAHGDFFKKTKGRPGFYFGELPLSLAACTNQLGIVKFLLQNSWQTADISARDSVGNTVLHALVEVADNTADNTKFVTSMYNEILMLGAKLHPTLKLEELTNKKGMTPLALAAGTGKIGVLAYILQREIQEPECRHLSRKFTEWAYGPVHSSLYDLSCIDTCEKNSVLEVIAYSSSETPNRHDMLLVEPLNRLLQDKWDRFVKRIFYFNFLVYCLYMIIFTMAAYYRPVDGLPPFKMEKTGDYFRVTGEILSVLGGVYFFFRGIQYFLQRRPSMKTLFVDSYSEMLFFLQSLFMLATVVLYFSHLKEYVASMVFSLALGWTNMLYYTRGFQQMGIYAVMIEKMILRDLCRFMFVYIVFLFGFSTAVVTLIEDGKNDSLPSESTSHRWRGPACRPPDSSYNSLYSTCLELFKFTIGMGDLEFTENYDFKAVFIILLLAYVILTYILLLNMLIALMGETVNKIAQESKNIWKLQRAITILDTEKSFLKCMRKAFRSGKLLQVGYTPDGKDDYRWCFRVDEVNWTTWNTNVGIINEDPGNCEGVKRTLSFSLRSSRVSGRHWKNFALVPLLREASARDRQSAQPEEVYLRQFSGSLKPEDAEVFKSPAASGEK
#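 TRPV1-expressing cells were cultured overnight at 35.5C and loaded with Fluo-8 calcium dye for 40 to 90 min at room temperature. After a 10 s baseline, compound was added and calcium influx was read kinetically for 3 min (ex 480/em 520 nm).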
# hERG WT inh – qHTS for Inhibitors of KCHN2 3.1: Wildtype qHTS | AID 720551, 2013 | activity change, % at 1.84 µM | Voltage-gated inwardly rectifying potassium channel KCNH2 (Homo sapiens), Q12809 | 340,000 tested, 0.37% active | U2OS, BacMam KCNH2, thallium flux FluxOr; hits give low values;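 active means maximum activity change below -70%; inconclusive means maximum activity change between -70% and -50%; inactive means maximum activity change above -50%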
#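 U2OS cells were transduced with wild-type KCNH2 virus (2.03 x 10^8 / mL) for 4 h at room temperature, then cultured overnight at 37 C. Thallium flux was read with FluxOr dye. Rate constants were normalized to DMSO controls.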
# KCNH2 3.1 inh – qHTS for Inhibitors of KCHN2 3.1: Mutant qHTS; 340,000 tested, 0.95% active; activity change, % (tested at about 1.8 µM); AID 720553, 2013; U2OS KCNH2 3.1, thallium flux FluxOr; hits give low values; Potassium voltage-gated channel subfamily H member 2, brain isoform KCNH2 3.1 (human);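 active means maximum activity change below -70%; inconclusive means maximum activity change from -70% to -50%; inactive means maximum activity change above -50%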;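 further: thallium influx rate constant from kinetic fluorescence after stimulation buffer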
#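 Thallium flux read-out: FluxOr dye with Red40 quencher in HBSS/HEPES, 45 min at RT. Rate constants from kinetic reads were normalized to positive and negative DMSO controls. Cells: U2OS virally expressing the 3.1 isoform.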
# TRPV1 ag – HTS Assay for Compounds that Act as Agonists of the Vanilloid Receptor 1 | TRPV1-expressing cells, Fluo-8 calcium influx, agonist mode | activation, % at 8.33 µM | 320,000 tested, 0.19% active | AID 540275, 2011; in the data active means activation above about 80%; inconclusive means between about 30% and that limit
#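 Fluo-8 calcium influx in TRPV1-expressing cells, kinetic read (ex 480/em 520 nm). Compound added and read 3 min for agonist activity, followed by capsaicin at EC20 final and 2 min further read for enhancement.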
# Numbers stand for hits; - = inactive; ? = inconclusive; . = not tested or not shown.
SMILES,TRPV1 potentiator,hERG WT inh,KCNH2 3.1 inh,TRPV1 ag
Cc1nnc(SCC(=O)Nc2cc(S(=O)(=O)N3CCCC3)ccc2Cl)n1C1CC1,-,-,-96.7,-
CCC(C)c1ccccc1NC(=O)CN(C)CCOc1ccc(Cl)cc1 (stereo not drawn),-,-,-,?
Cc1ccccc1C(=O)NN1C(=O)CSC1=S,-,-,-,-
Cc1cc(C(=O)Nc2ccc([N+](=O)[O-])cn2)cs1,-,-,-,83
O=C1CCN(CCc2ccccc2)CCN1[C@H](COc1ccccc1)c1ccccc1,-,-130,-115,-
CC1CCN(S(=O)(=O)c2ccc3c(c2)c(=O)c(C(=O)N2CCOCC2)cn3C)CC1,-,-,-127.1,-
Cc1noc(C)c1COc1ccccc1C(=O)NCCOc1ccccc1,-,-,-,-
CCCOc1ccc(/C=C/C(=O)N2CCOCC2)cc1,-,-,-,89
COC(=O)[C@H](C(C)C)N(Cc1ccccc1)S(=O)(=O)CCNC1CCCC1,.,-,-,.
CN(CCOc1ccc(Cl)cc1)CC(=O)Nc1ccc(OC(F)F)cc1,-,-,-85,-
CSc1ncnc2c1ncn2CCCNCC(c1ccccc1)c1ccccc1,.,-,-,.
CC1=NN(c2ccccc2)C(c2ccco2)C1 (stereo not drawn),.,-,-,.
O=C(Nc1cccc(NC(=O)c2cccc([N+](=O)[O-])c2)n1)c1cccc([N+](=O)[O-])c1,-,-,-84,-
COc1cc([N+](=O)[O-])c(C)cc1NC(=O)c1ccc(OC)c(OC)c1,.,-,-,.
COc1ccc(-c2nnc(C3CCN(S(=O)(=O)c4ccccc4)CC3)o2)cc1,-,-,-,-
COc1cccc(N2CCN(CC(=O)Nc3ccc(S(=O)(=O)N4CCCCCC4)cc3)CC2)c1,-,-,-,-
Cc1cc(Sc2nnc(N)s2)c2ccccc2n1,-,-,-78,-
CC1Cc2ccccc2N1C(=O)COC(=O)c1ccc(Cl)c(S(=O)(=O)N2CCOCC2)c1 (stereo not drawn),-,-,-,-
CC(C)CCC1(CCO)C(=O)N=C(N)NC1=O (stereo not drawn),.,-,-,.
Cc1ccc(N(CC(=O)NC2CCCCC2)C(=O)Cn2nnc(-c3ccc(C)o3)n2)cc1,-,-,-,-
O=C(NCC1CCCO1)C(=O)N/N=C/c1ccc(O)c(Cl)c1 (stereo not drawn),-,-225,-,-
CN(C)C1=NCCN1CCC1CCCC1,-,-,-109,-
Nn1c(SCc2cccc(Br)c2)nnc1-c1cccnc1,-,-,-98.9,-
Nc1nc(CSC(=S)N2CCOCC2)nc(Nc2ccc(F)cc2)n1,-,-,-115,?
COC(=O)C(NC(=O)c1ccccc1C)(Nc1ncc(S(=O)(=O)c2ccc([N+](=O)[O-])cc2)s1)C(F)(F)F (stereo not drawn),-,-,-,-
SMILES,TRPV1 potentiator,hERG WT inh,KCNH2 3.1 inh,TRPV1 ag
CC(NC(=O)CCNS(=O)(=O)c1ccccc1)c1ccccc1 (stereo not drawn),-,-156.2,-,-
Cc1cc(C)cc(NC(=O)CN2CCN(CCN=CC3=C(O)CC(C)(C)CC3=O)CC2)c1,-,-,-93,-
CCCn1c(S(=O)(=O)O)nc2ccccc21,-,-,-,-
CNC(=O)c1cn(-c2ccc(Cl)cc2)c(=O)c2ccccc12,-,-,-,-
CN(C)C(CNc1ncnc2sc3c(c12)CCCCC3)c1ccco1 (stereo not drawn),-,-,-,-
COc1ccc(N)c2c1C(=O)c1ccccc1C2=O,-,-,-98,-
Cn1c(CCN2CCN(c3ccccn3)CC2)nc2cc(NC(=O)COc3ccc(Cl)cc3)ccc21,-,-,-74,-
Fc1ccccc1C1c2[nH]c3ccccc3c2CCN1Cc1cccn1-c1ncccn1 (stereo not drawn),-,-,-71,-
COc1ccc(OC(C)C(=O)Nc2ccc(F)cc2F)cc1 (stereo not drawn),-,-135.7,-189.8,-
CC(=O)C1=CN(Cc2ccccc2)CCC1=O,.,-,.,.
CCCCOc1ccc(C(O)(CCC)CCN2CCOCC2)cc1 (stereo not drawn),-,-,-,-
Cc1ccccc1CSCCNS(C)(=O)=O,-,-,-79,-
O=C(NNC(=O)c1n[nH]c(=O)c2ccccc12)c1ccc(Br)cc1,-,-,-,-
O=c1c(Cc2c(F)cccc2Cl)c(O)ccn1CC1CCCO1 (stereo not drawn),?,-,-,-
CCN1CCN(c2ccc(S(=O)(=O)N3CCCCC3)cc2NC(=O)/C=C/c2ccc(OC(F)F)cc2)CC1,-,-89.9,-79.7,-
COc1ccccc1N1CCN(C(=O)CSc2nc3ccccc3o2)CC1,-,-,-,-
CC(C)(C)c1ccc(C(=O)Nc2cccc([N+](=O)[O-])c2)cc1,-,-,-,84
Cc1cccc(NC(=O)c2ncn3c2C(=O)N[C@@H](C)C3)c1,.,-,-,.
CCN(CC)CCNc1oc(-c2ccccc2)nc1S(=O)(=O)c1ccccc1,.,-,-,.
CC(C)c1ccc(/C=C/C(=O)N2CCCCCC2)cc1,-,-,-,?
OCC[C@@H]1C[C@H](O)[C@@H](O)[C@@]2(OCc3ccccc32)O1,-,-,-136,-
CCOc1ccc(OCCC(=O)Nc2ccc(N3CCOCC3)cc2N2CCOCC2)cc1,.,-,-,.
COc1ccc(Br)cc1S(=O)(=O)NCCc1cccs1,.,-,-,.
Cc1ccc(Cl)c(OCCCN(C)Cc2ccccc2)c1,-,-70.0,-,-
COc1ccc(OC)c2c1C(=O)c1ccccc1C2=O,-,-,-,-
SMILES,TRPV1 potentiator,hERG WT inh,KCNH2 3.1 inh,TRPV1 ag
Oc1ccccc1CNc1cnc2ccccc2c1,-,-,-,-
O=C(Cn1cnc2ccccc21)Nc1ccc(SC(F)F)cc1,-,-,-,-
COc1ccc(C(=O)C2CCCN(Cc3c(F)ccc(F)c3F)C2)c(OC)c1 (stereo not drawn),-,-,-,-
Cc1ccc(C(=O)Cc2ccccc2)cc1,.,-,-,.
CCCCN(CC)CCNC(=O)c1cn(-c2ccc(Cl)cc2)c(=O)c2ccccc12,-,?,-78.1,-
Cc1cc(C)nc(SCNC(=O)c2ccc(Cl)cc2)n1,-,-,-101.4,-
CSc1ccc(CN2CCC(C(=O)NCc3ccc(C)cc3)CC2)cc1,-,.,-92.6,-
Oc1ccccc1C1C=C(c2ccc3c(c2)OCO3)NC(c2c(F)cccc2Cl)N1 (stereo not drawn),-,.,.,-
C=CCn1c(SCc2cccnc2)nnc1-c1ccncc1,-,-,-,-
